Giardia killer – Giardia lamblia killing | Giardia lamblia trophozoite viability | 340,000 tested, 0.15% active | AID 540267 | activity change, % at 7.66 µM, hits read low; in the data active means activity change below about -80%; inconclusive means between about -30% and that limit;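 further: parasites exposed to compound for two days anaerobically before the ATP read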
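Giardia lamblia trophozoites (100 cells/well) were incubated with compounds for 48 h at 37 deg C under anaerobic conditions. Viability was read as ATP content by one-step luminescence after 15-30 min at room temperature.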
DT40 TDP1 no CPT – qHTS for Inhibitors of human tyrosyl-DNA phosphodiesterase 1 (TDP1): qHTS in cells in absence of CPT. AID 686978, 2013. Potency, µM (titrated, usually from 46.2 µM), for inactives: top-dose activity change, negative = growth inhibition, actives largely listed as inhibitors. 420,000 tested, 15% active. DT40 Tdp1-/- hTDP1 cells, no CPT, ATP luminescence, 48 h; further: potency means the concentration at half of the fitted maximal effect; nearly all actives have a fitted effect of over 55% in size
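No-CPT arm: Tdp1-/-;hTDP1 DT40 cells (400/well) plus compounds, incubated ≥48 hr at 37 °C. Readout CellTiter-Glo luminescence.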
ELG1 DNA repair – ELG1-dependent DNA repair inhibition. 330,000 tested, 2.3% active. HEK293T ELG1-luciferase reporter, luminescence, 16 h; DNA damage induced by 5-fluorouridine. Potency, µM (series often up to 46.1 µM), for inactives: at the top dose activity change, negative = inhibition, hits mostly inhibitors. AID 504467; further: potency means the concentration at half of the fitted maximal effect; nearly all actives have a fitted effect of over 55% in size
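Quantitative HTS, concentration-response format. 2,000 cells/well co-treated with 5-fluorouridine and compound, 16 hr in 5% CO2 at 37 °C; ONE-Glo luminescence read after 30 min.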
TDP1 inh – blocks human tyrosyl-DNA phosphodiesterase 1. 350,000 tested, 0.28% active. Potency, µM (titrated, usually from 130 µM), for the others: top-dose activity change, negative = inhibition, usual class: inhibitors. Q9NUW8. recombinant TDP1, AlphaScreen DNA substrate cleavage; further: potency means the concentration at half of the fitted maximal effect; nearly all actives have a fitted effect of over 40% in size
Target sequence (Q9NUW8 whole entry, looked up): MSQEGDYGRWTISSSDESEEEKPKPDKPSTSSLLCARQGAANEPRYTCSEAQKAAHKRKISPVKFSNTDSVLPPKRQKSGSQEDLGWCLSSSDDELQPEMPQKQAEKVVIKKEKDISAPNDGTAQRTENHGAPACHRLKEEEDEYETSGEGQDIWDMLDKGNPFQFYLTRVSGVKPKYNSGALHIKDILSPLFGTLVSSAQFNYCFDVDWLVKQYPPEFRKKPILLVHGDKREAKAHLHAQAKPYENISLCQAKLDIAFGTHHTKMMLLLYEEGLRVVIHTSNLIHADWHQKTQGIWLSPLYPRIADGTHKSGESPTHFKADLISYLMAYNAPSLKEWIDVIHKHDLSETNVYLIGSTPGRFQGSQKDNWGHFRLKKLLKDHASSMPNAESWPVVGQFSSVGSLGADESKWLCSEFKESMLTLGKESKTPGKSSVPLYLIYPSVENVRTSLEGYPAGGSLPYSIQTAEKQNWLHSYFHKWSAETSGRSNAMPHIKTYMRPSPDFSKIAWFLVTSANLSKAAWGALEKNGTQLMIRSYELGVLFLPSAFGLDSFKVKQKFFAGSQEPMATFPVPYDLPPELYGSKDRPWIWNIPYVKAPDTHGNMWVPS
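Signal: AlphaScreen proximity between streptavidin donor and anti-FITC acceptor beads on intact substrate. Reaction: Tdp1 1 nM, substrate 15 nM final, 5 min RT after 15 min compound preincubation.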
TDP1 cell CPT – DT40-hTDP1 cell growth loss with CPT | 420,000 tested, 12% active | chicken DT40 Tdp1-/-;hTDP1 cells + 20 nM CPT, ATP luminescence, 48 h | Potency, µM (doses to about 46.2 µM), inactives show top-dose activity change, negative = growth inhibition, most hits filed as inhibitors; further: potency means the concentration at half of the fitted maximal effect; nearly all actives have a fitted effect of over 55% in size
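Cell growth measured by CellTiter-Glo luminescence after a minimum 48 h, 37 C compound exposure with 20 nM CPT in Tdp1-knockout DT40 cells stably expressing hTDP1, seeded 400/well; qHTS titration format.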
IL-1B inflam inh – inflammasome signaling inhibition, IL-1 beta readout. AID 743279. 360,000 tested, 4.7% active. THP-1 LPS/ATP IL-1B secretion, AlphaLISA, 16 h; stronger effect = lower value. activity change, % at 57.5 µM; in the data active means activity change below about -50%; inconclusive means mostly about -30% to -49%
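THP-1 cells pretreated 1 hr with compounds (up to 57.5 uM final), then stimulated with LPS (250 ng/mL final) plus ATP (1.25 mM final); secreted IL-1B measured by AlphaLISA after 16 hr, decreased signal indicating inhibition.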
* hit, by the source's call; ? = inconclusive; nt = no result given; ! = repeats disagree; [ ] = another dose, or the depositor's remark. Sampled rows, rich in hits. Any-hit rate of the full collection: about 19%. Unless noted, the call rests on the fitted dose curve; in most records, active means well fitted curve in the direction sought with a large enough effect; inconclusive means small, poorly fitted or top-dose-only effect, or another doubt; inactive means no such curve, though single readings can be large; an effect the other way counts as inactive or inconclusive. On the % scale 0 is the no-effect control and ±100 the full control effect.

SMILES | Giardia killer | DT40 TDP1 no CPT | ELG1 DNA repair | TDP1 inh | TDP1 cell CPT | IL-1B inflam inh
Cc1ccnc(NC(=O)C2CCN(S(=O)(=O)c3ccc4c(c3)CC(C)N4C(=O)C3CCC3)CC2)c1 (stereo not given) | 4 | ? | 9.2µM* | 4% | ? | -69*
Cn1cccc1/C=N/NC(=O)c1cccc(OC(F)(F)C(F)F)c1 | -9 | -27% | ? | 6% | 14% | -16
Nc1ccc2c(c1)OC1(CCCCC1)O2 | -2 | 16µM* | 1% | 5% | ? | 9
CCN(CC)CCN(C)C(=O)c1ccc(-c2ccccc2)nc1N(C)C | nt | -17% | nt | nt | -2%[9.04 µM] | nt
CN1CCN(C(CNC(=O)Nc2ccc(Cl)cc2)c2ccc(F)cc2)CC1 (stereo not given) | -5 | ? | -1% | 3% | ? | ?
COc1ccc(C2(C)NC(=O)N(CC(=O)c3cc(C)n(C4CC4)c3C)C2=O)cc1 (stereo not given) | -4 | ? | 10% | 8% | ? | 18
O=C(NC(=S)Nc1cccc(Cl)c1N1CCCCC1)c1ccco1 | -10 | ? | ? | 4% | ? | 18
Cc1cc(Cn2nnc(-c3ccc(Br)cc3)n2)cc(C)c1O | -4 | ? | ? | 0% | ? | 0
CC(C)NC1CCC(Nc2ccnc3cc(Cl)ccc23)CC1 (stereo not given) | 25 | 9.2µM* | nt | nt | 6.5µM* | -93*
Cc1ccccc1OCC(=O)N(Cc1ccco1)c1c(N)n(Cc2ccccc2)c(=O)[nH]c1=O | -19 | -13% | 20% | 0% | -18% | 0
COC(=O)[C@]1(Cc2ccccc2)N[C@H](c2ccc(-c3cccc(Cl)c3)c(OC)c2)[C@@H]2C(=O)N(C)C(=O)[C@@H]21 | 13 | 10µM* | nt | nt | 13µM* | ?
Cc1ccc(NC(=O)N2CCCC2C(=O)NCC2CCCO2)cc1 (stereo not given) | -20 | 18% | -4% | 1% | 7% | 17
COc1ccccc1Cn1c(CNS(=O)(=O)c2c(C)cc(C)cc2C)nc2cccnc21 | nt | 16µM* | nt | 11% | 16µM* | nt
CN1C(=O)C2(c3ccccc31)N(C)CC(c1ccccc1)C21SC(=S)N(Cc2ccco2)C1=O (stereo not given) | -23 | 9.2µM* | -11% | 9% | ? | 0
CC12CN3CC(C)(CN(C1)C3c1ccc3c(c1)OCO3)C2O (stereo not given) | ? | 6% | 39% | nt | 23% | 5
O=C(NCCc1ccccc1)c1ccc(CSc2nc3ccncc3n2Cc2cccc(F)c2)cc1 | nt | 12µM* | nt | 8% | 13µM* | nt
COC(=O)[C@@]1(Cc2ccc(F)cc2)[C@H]2c3cc(C(=O)N4CCCC4)n(Cc4ccc(C)o4)c3C[C@H]2CN1C(=O)c1ccccc1 | nt | ? | nt | 16% | ? | -87*
CCOC(=O)c1c(C)[nH]c(CCC(=O)NCc2ccc(CC)cc2)c1C | nt | 18µM* | nt | 3% | ? | nt
CC(C)CCN1CC(=O)N2[C@@H](Cc3c([nH]c4ccccc34)C2(C)C)C1=O | -14 | ? | -5% | nt | ? | -26
CC(C)Oc1ccc(F)cc1-c1cc(C(=O)NCc2ccc(C(F)(F)F)cc2)[nH]n1 | nt | ? | nt | nt | 16µM* | ?
COc1ccc(CCNC(=O)C(=O)N2CCCCC2)cc1OC | -1 | -2% | ? | 5% | -17% | 5
COc1ccc(CCNS(=O)(=O)c2ccc(F)c(C(=O)Nc3ccc(Cl)cc3)c2)cc1OC | nt | 21µM* | nt | 5% | 29µM* | nt
CCc1cccc(NC(=O)C2Cc3ccccc3N2C(=O)c2ccccc2)c1 (stereo not given) | nt | ? | nt | 1% | ? | nt
CCCN(CC(=O)Nc1ccccc1OC)C(=O)Cc1ccc2c(c1)CCC2 | -2 | ? | 0% | 1% | 18µM* | 1
Cc1ccc(NC(=O)c2ccc(OCC3CCCO3)cc2)c(C)c1 (stereo not given) | -3 | 1% | ? | 6% | 6% | 0
SMILES | Giardia killer | DT40 TDP1 no CPT | ELG1 DNA repair | TDP1 inh | TDP1 cell CPT | IL-1B inflam inh
CCOCCCNC(=O)c1c(N)n(-c2ccc(S(N)(=O)=O)cc2)c2nc3ccccc3nc12 | -4 | -10% | 27% | 2% | -2% | -13
O=C(Nc1nccs1)c1ncc(Cl)c(Cl)c1Cl | 3 | 15µM* | ? | nt | 21µM* | -56*
CCCC1NC(=O)c2cc3ccccc3cc2-n2c1nc1cc(Cl)ccc1c2=O (stereo not given) | nt | ? | nt | nt | ? | 22
O/N=C/C1=C(Cl)c2ccccc2CC1 | 5 | -16% | 13% | -3% | -9% | -7
COc1cc(C(CCN2CCCC2)c2c(OC)cc(OC)c3c(-c4ccccc4)cc(=O)oc23)cc(OC)c1OC (stereo not given) | -1 | 21µM* | 6% | 6% | 16µM* | 17
C#CCSc1nnc(CSc2nc3ccccc3s2)n1-c1ccccc1 | 0 | 18µM* | ? | 2% | ? | ?
CCOC(=O)C1(CC2CCCCO2)CCN(Cc2cn[nH]c2-c2cccc(F)c2)CC1 (stereo not given) | 4 | 10µM* | -6% | 0% | 16µM* | 22
COC(=O)C1(C(=O)OC)Cc2conc2[C@H]1c1ccccc1 | nt | nt | nt | 1% | nt | nt
Cc1cccc(C)c1NC(=O)C(c1ccccc1)n1c(=O)c(-c2cc3ccccc3[nH]2)nc2ccccc21 (stereo not given) | nt | 15µM* | nt | nt | 16µM* | 6
COC(=O)c1c(N)n(-c2ccc(OC)c(Cl)c2)c2nc3ccccc3nc12 | nt | -27% | nt | nt | ? | nt
Cc1ccc(C(O)(C(=O)NNS(=O)(=O)c2ccc(C)cc2)c2ccc(C)cc2)cc1 | -2 | -20% | -3% | 0% | 9% | -53*
COc1ccc(OC)c(CNS(=O)(=O)c2ccc(-c3coc(C)n3)cc2)c1 | nt | 21µM* | nt | 7% | ? | nt
CC1=NN2C(=N)/C(=C\c3cc(C)n(Cc4ccccc4)c3C)C(=O)N=C2S1 | -1 | 26µM* | ? | 5% | -7% | -6
CCN(CC)S(=O)(=O)c1ccc(N=NC2=C(O)CC(C)(C)CC2=O)cc1 | -20 | ? | 13% | 3% | ? | -55*
CC(C)CCNC(=O)Nc1ccc2c(c1)N(C)C(=O)c1ccccc1S2 | nt | 16µM* | nt | 9% | 15µM* | nt
CC(=O)c1c(N2CCOCC2)nc(=S)n(-c2ccccc2)c1C | -20 | -5% | 9% | 6% | -6% | 24
COC(=O)c1ccc(NC(=O)CN2CCN(S(=O)(=O)c3ccc(Br)cc3)CC2)cc1 | 0 | 18µM* | 15% | 4% | ? | 0
CCOC(=O)Cn1c(=O)n(Cc2ccco2)c(=O)c2ccc(C(=O)NCCc3ccccc3)cc21 | 3 | 23µM* | ? | 7% | 18µM* | 1
COc1ccc(C(C(=O)NC(C)(C)C)n2c(COc3ccc(C)cc3)nc3ccccc32)cc1 (stereo not given) | nt | ? | nt | nt | 18µM* | -26

Source: PubChem (National Center for Advancing Translational Sciences (NCATS))
